These compounds were tested against Glucocorticoid receptor (Homo sapiens) (UniProt P04150) (assay: GR-GFP Redistribution (AID 450)). Details: U2OS GR-GFP nuclear translocation, laser cytometry, 2 h; series mostly up to 20.6 µM;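 active means compounds whose dose series gives a full or clear partial fitted curve of increased nuclear translocation; inconclusive means weak partial curve or effect only at the top dose; inactive means no dose-dependent translocation response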.
Potency means the concentration at half of the fitted maximal effect.

Sequence of Glucocorticoid receptor (Homo sapiens) (P04150 whole entry, looked up): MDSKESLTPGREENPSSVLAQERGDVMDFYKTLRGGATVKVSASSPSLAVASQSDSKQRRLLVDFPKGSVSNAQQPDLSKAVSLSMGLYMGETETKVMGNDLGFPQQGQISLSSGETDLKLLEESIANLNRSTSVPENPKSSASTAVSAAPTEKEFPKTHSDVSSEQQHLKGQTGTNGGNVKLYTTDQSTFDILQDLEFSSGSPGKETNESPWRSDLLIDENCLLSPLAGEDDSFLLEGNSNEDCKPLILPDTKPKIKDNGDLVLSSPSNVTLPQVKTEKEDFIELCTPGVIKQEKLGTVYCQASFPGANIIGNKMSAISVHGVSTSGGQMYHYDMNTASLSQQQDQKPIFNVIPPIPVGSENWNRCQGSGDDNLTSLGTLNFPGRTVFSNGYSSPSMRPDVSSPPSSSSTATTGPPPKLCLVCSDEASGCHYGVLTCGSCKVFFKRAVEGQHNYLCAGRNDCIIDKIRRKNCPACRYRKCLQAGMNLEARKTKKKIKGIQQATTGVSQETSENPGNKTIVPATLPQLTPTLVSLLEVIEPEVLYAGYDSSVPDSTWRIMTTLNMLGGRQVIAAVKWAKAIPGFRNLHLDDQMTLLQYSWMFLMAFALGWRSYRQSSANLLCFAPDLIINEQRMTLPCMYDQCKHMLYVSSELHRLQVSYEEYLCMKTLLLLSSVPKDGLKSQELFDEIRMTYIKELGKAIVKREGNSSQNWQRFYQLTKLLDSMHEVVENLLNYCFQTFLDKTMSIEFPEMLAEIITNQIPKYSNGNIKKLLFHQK

Potency, inactive:
Cc1ccc(-n2ncc3c(NCCCN4CCCC4=O)ncnc32)c(C)c1 > 20.6 µM
CCOC(=O)c1cc(C)n(-c2ccc(OC)c(OC)c2)c1C > 20.6 µM
CCNC(=O)N(C(=O)NCC)n1c(C)nnc1C > 20.6 µM
COc1ccc(/C(O)=C2/C(=O)C(=O)N(CCCN(C)C)C2c2ccco2)cc1Cl (centres undefined) > 20.6 µM
Cc1cc(=O)oc(C)c1C(=O)NCCC1=CCCCC1 > 20.6 µM
CCCC(CCC(=O)Nc1ccc(C(=O)OC)cc1)C(=O)O (centres undefined) > 20.6 µM
c1ccc(-n2c(Cc3cccnc3)nc3cnccc32)cc1 > 20.6 µM
COc1cccc(C2/C(=C(/O)c3cnn(-c4ccccc4)c3C)C(=O)C(=O)N2CCN(C)C)c1 (centres undefined) > 20.6 µM
COC(=O)c1[nH]c(C)c(/C(O)=C2\C(=O)C(=O)N(CCN3CCOCC3)C2c2cccnc2)c1C (centres undefined) > 20.6 µM
COC(=O)c1ccc(N2C(=O)CC(N3CCN(C(=O)c4ccco4)CC3)C2=O)cc1 (centres undefined) > 20.6 µM
C=C(Br)Cn1c(CCCC)nc2ccccc21 > 20.6 µM
O=S(CCc1ccncc1)Cc1ccccc1 (centres undefined) > 20.6 µM
Cc1cc(=O)oc(C)c1C(=O)NCCNC(=O)c1c(C)cc(=O)oc1C > 20.6 µM
CC12CN3CC(C)(CN(C1)C3c1ccc(Cl)cc1Cl)C2O (centres undefined) > 20.6 µM
COc1ccc2c(c1)[nH]c1c(=O)n(CCN(C)C)cnc12 > 20.6 µM
CC1(C)Cc2c(C#N)c(SCc3nc4ccccc4[nH]3)nc(N3CCOCC3)c2CO1 > 20.6 µM
CSc1nc2sc3c(c2c(=O)[nH]1)CCC(C)C3 (centres undefined) > 20.6 µM
CSc1nc(C)cc(OCCNS(=O)(=O)c2cc(C)ccc2C)n1 > 20.6 µM
Cn1ncc(N=Cc2ccccc2O)c1C(=O)N1CCOCC1 > 20.6 µM
COc1ccc(CNC(=O)[C@H](C)NC(=O)C2CCN(S(=O)(=O)c3ccc(C)cc3)CC2)cc1 > 20.6 µM
COc1ccc(CC(=O)n2c(CC#N)nc3ccccc32)cc1OC > 20.6 µM
Cc1nc2c(o1)CCc1ccccc1C2N1CCN(C)CC1 (centres undefined) > 20.6 µM
CCOC(=O)c1[nH]c2ccc(Br)cc2c1NC(=O)CCN1CCN(C(=O)OCC)CC1 > 20.6 µM
O=C(NCc1ccccc1)c1ccc(=O)[nH]n1 > 20.6 µM
Cn1c(=O)c2c(nc(NCc3ccc4c(c3)OCO4)n2Cc2ccccc2)n(C)c1=O > 20.6 µM
O=C1[C@@H]2[C@H](C(=O)N1n1cnnc1)[C@H]1C=C[C@@H]2C1 > 20.6 µM
COc1ccc(C2C(C#N)=C(N)Oc3cc(C)n(CCN4CCOCC4)c(=O)c32)cc1OC (centres undefined) > 20.6 µM
Cc1cc(C)n(CC(=O)n2nc(C)cc2C)n1 > 20.6 µM
Cc1ccc(-c2nn(CCC(=O)NCC3CCCO3)c(=O)c3ccccc23)cc1 (centres undefined) > 20.6 µM
O=C(O)CC(SCc1ccc(C(=O)O)o1)C(=O)O (centres undefined) > 20.6 µM
CC12CCC(C(=O)N(CCC#N)CCC#N)(CC1=O)C2(C)C (centres undefined) > 20.6 µM
CN1CCc2c(sc3c2C(=O)NC(c2ccco2)N3)C1 (centres undefined) > 20.6 µM
Cc1cccc(C)c1N1C(=O)C2ON(c3ccccc3)C(c3ccncc3)C2C1=O (centres undefined) > 20.6 µM
CCCCSc1nnc(-c2ccc(NC(C)=O)cc2)n1C > 20.6 µM
CC(NC(=O)Nc1ncccn1)(C(F)(F)F)C(F)(F)F > 20.6 µM
CC(=O)OCC(=O)[C@H]1CC[C@H]2[C@@H]3CC=C4C[C@@H](O)CC[C@]4(C)[C@H]3CC[C@]12C > 20.6 µM
O=c1[nH]c(CN(CCO)CCO)nc2c1C1(CCCCC1)Cc1ccccc1-2 > 20.6 µM
Cn1c(NCc2ccccc2)nc2c1c(=O)n(Cc1ccccc1)c(=O)n2C > 20.6 µM
Cn1c2c(c(=O)n(C)c1=O)C(NC(=O)c1cccs1)(C(F)(F)F)C(=O)N2 (centres undefined) > 20.6 µM
